# Most compounds without a hit are left out; they make up all but 1.8% or so of the library.
# ABCB6 inh 2: ABCB6 transporter inhibitors, primary screen, K562-ABCB6 cells, flow cytometry, MLPCN library. ATP-binding cassette sub-family B member 6 (Homo sapiens), Q9NP58. K562-ABCB6 porphyrin accumulation, 1 h; active compounds read low. fluorescence ratio to DMSO, % at 10 µM. actives 0.19% (n = 360,000). AID 602162, 2011;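 active means fluorescence ratio to DMSO below 75%, the collection mean minus 3 SD; inconclusive means too few cells collected in the well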;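 further: signal is porphyrin accumulated inside mitochondria; 100% equals median channel fluorescence of DMSO control wells; lower ratio means ABCB6 inhibition with less porphyrin fluorescence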
# Target sequence (Q9NP58 whole entry, looked up): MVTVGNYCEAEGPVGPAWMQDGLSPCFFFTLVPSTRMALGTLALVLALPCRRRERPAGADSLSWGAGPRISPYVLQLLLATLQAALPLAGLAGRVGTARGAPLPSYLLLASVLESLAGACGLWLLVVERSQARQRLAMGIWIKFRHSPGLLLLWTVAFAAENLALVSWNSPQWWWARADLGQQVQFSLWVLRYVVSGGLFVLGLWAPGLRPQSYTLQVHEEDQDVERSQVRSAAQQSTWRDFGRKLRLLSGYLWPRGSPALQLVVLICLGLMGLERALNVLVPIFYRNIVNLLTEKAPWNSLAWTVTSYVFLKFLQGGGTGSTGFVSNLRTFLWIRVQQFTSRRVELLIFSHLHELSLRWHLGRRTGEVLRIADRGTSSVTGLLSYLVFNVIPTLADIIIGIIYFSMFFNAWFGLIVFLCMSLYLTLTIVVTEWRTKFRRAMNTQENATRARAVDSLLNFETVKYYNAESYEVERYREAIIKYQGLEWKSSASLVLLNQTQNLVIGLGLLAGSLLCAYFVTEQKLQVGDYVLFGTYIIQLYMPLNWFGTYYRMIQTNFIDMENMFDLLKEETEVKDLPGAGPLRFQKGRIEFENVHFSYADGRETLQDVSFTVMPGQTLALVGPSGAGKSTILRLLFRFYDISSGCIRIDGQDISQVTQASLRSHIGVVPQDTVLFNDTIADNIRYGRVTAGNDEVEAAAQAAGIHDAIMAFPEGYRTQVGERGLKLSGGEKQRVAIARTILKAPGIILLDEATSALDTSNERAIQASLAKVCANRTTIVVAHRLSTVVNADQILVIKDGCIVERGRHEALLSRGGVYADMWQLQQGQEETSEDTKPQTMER
# Myeloid diff 2: induction of myeloid progenitor differentiation, primary screen, cell-based, flow cytometry, MLPCN library; actives 1% (n = 360,000); ER-HoxA9 myeloid progenitors, lysozyme-GFP differentiation; AID 624256, 2012; calls only at 10 µM;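 active means normalized GFP-positive differentiation at or above the plate's own cutoff, the solvent-only control mean plus 3 SD; inconclusive means no clear call, values can overlap the other calls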;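 further: cells exposed to compound for four days before flow analysis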
# Exocytosis inh: LAMP-1 surface exposure blockers, TALL-104 cells – cell-based, flow cytometry, MLPCN library, primary screen | TALL-104 LAMP-1 surface exposure; cells stimulated with thapsigargin and PMA | inhibition, % at 10 µM | actives 0.66% (n = 360,000);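 active means inhibition above about 55%, limit read from the data; inconclusive means no clear call, values can overlap the other calls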
# * marks the source's active call; other numbers are inactive results; i = inactive; ? = inconclusive; . = no result shown; + = active, no number; ! = a repeat was not active.
SMILES,ABCB6 inh 2,Myeloid diff 2,Exocytosis inh
CC(C)c1ccc(N(C)C(=O)Cc2c(C(=O)O)n(C)c3ccccc23)cc1,99.0,+,1.0
CC(=NNC(=O)c1cccc(S(=O)(=O)N2CCCC2)c1)c1ccccc1,94.0,i,5.1
O=C(Nc1c2c(nn1-c1ccc(Cl)cc1)CS(=O)(=O)C2)C1CC1,94.0,i,-1.0
Cc1ccc(S(=O)(=O)N2CCN(C(=O)Cn3c(=O)cnc4ccccc43)CC2)cc1,111.0,i,2.0
Cc1cnc(NC(=O)CCCSc2nc3ccccc3s2)s1,96.0,i,3.0
Cc1ccc(S(=O)(=O)N(C)c2ccc3ccccc3c2)cc1,100.0,i,16.7
CCOC(=O)C1CCCN(C(=O)CCc2nc3sc4c(c3c(=O)[nH]2)CCCC4)C1 (centres undefined),86.0,i,-3.4
COc1cc(N=c2ssnc2Cl)cc(OC)c1OC,99.0,i,99.3*
Cc1[nH]c2ccccc2c1/C=N/Nc1nc(Nc2ccc(F)cc2)nc(N2CCOCC2)n1,94.0,i,-0.2
CCOc1ccc(OCCC(=O)N(CCOC)c2c(N)n(Cc3ccccc3)c(=O)[nH]c2=O)cc1,95.0,i,-0.4
Cc1ccc(NC(=O)C2CC2c2ccccc2)c([N+](=O)[O-])c1 (centres undefined),98.0,i,8.6
CC1(C(=O)NCCOc2ccccc2Cl)CC1(Cl)Cl (centres undefined),101.0,i,-6.8
CC(C)(C)c1cc(NCc2ccccn2)n2ncc(-c3ccc(Cl)cc3)c2n1,97.0,i,14.3
Cc1cc(N2CCOCC2)n2nc(-c3cccc(F)c3)cc2n1,105.0,i,0.7
CCC(Sc1nc(-c2ccccc2)c(C#N)c(=O)[nH]1)C(=O)Nc1nnc(C)s1 (centres undefined),94.0,i,-2.4
Cc1ccc2c(c1)c1c3n2CCN=C3CCC1,100.0,+,1.6
CCOC(=O)C1=C(CSc2nc(CC)c(C)cc2C#N)OC(N)=C(C#N)C1c1ccccc1 (centres undefined),119.0,i,20.6
O=C(COC(=O)c1cnccn1)c1ccc(OC(=O)c2ccccc2)cc1,113.0,i,-1.8
CCn1c(-c2ccccc2)csc1=Nc1ccc(O)cc1,103.0,+,1.2
Cc1cc(C)cc(C(=O)OCC(=O)NCc2ccco2)c1,97.0,i,-2.7
C#CCOCCOCCOCCNc1nc(N2CCN(C(=O)[C@H](CCCCN)n3cc([C@@H](N)[C@H](C)CC)nn3)CC2)nc(N2CCN(C(=O)[C@H](CCC(=O)O)n3cc([C@@H](N)CCSC)nn3)CC2)n1,103.0,i,-4.7
CSCCC(NC(=O)c1ccc(Cl)cc1)C(=O)NC(C)(C)C (centres undefined),103.0,i,-0.9
Cc1ccc(CCNC(=O)C(C)n2nc(C)c3c(C)n(-c4ccccc4)nc3c2=O)cc1 (centres undefined),99.0,i,-7.3
CCOc1ccc(/C=C2\SC(=S)N(CCC(=O)Nc3ccccc3C(=O)O)C2=O)cc1,127.0,+,-5.3
CC(=O)OC[C@@H]1CN(Cc2ccccc2)C[C@H](n2cnc3c(NCC(C)C)ncnc32)O1,96.0,i,-1.4
SMILES,ABCB6 inh 2,Myeloid diff 2,Exocytosis inh
CCCn1c(=O)[nH]c(=O)c2c1nc(-c1cc([N+](=O)[O-])ccc1Cl)n2CCOC,95.0,i,-15.7
O=C(Nc1ccncc1)c1cccc(S(=O)(=O)N2CCc3ccccc32)c1,100.0,+,0.9
Cc1onc(-c2c(Cl)cccc2Cl)c1NC(=O)NNc1c(Cl)cncc1Cl,95.0,i,-3.3
O=C(CC1SCCNC1=O)Nc1ccc(F)c(Cl)c1 (centres undefined),103.0,i,4.7
CCOC(=O)C1CCN(S(=O)(=O)c2ccc(CC)cc2)CC1,95.0,i,1.7
COCCCNC(=O)C[C@H]1C[C@H](C(=O)N2CCCCC2)[C@@]2(C)c3[nH]c4ccc(Cl)cc4c3CCN2C1=O,98.0,+,-0.7
CC(C)NC(=O)C1C(c2ccc(C(F)(F)F)cc2)=Nc2ccccc2N1C(=O)c1cc2ccccc2[nH]1 (centres undefined),.,i,-20.1
O=c1[nH]c2cc3ccccc3cc2nc1-c1nnnn1C1CCCC1,104.0,+,17.0
CC(/C=N/N1CCN(c2ccccn2)CC1)=C\c1ccccc1,96.0,i,75.8*
O=[N+]([O-])c1ccccc1-c1ccc(C(=S)N2CCCC2)o1,109.0,+,2.6
Cc1ccc(-c2ccc(C(=O)O)c(C)n2)cc1,97.0,i,3.2
CC(C)C(NC(=O)c1ccccc1NC(=O)C(C)(C)C)C(=O)N1CCOCC1 (centres undefined),102.0,i,5.6
COc1cc(NC(=O)COC(=O)Cc2ccsc2)cc(OC)c1,100.0,i,-8.3
N#Cc1ccc(-c2nc3ccc(Cl)cn3c2Cc2ccsc2)cc1,97.0,i,-7.0
Cc1ccc(C(=O)N/C(=C\c2ccc([N+](=O)[O-])cc2)C(=O)NCCc2ccccc2)cc1,71.0*,i,-0.5
COC(=O)C(Cc1c[nH]c2ccccc12)NC(C)=O (centres undefined),97.0,i,-4.3
O=c1[nH][nH]c2c1[C@H](c1ccccc1)O[C@H](C1CCCCC1)C2,107.0,i,4.5
Cc1noc(C)c1CSCC(=O)OCC(=O)Nc1ccc(OC(F)(F)F)cc1,99.0,i,-3.0
Cc1cc(C)c(S(=O)(=O)Nc2ccc3c4c(cccc24)CC3)c(C)c1,125.0,?,-0.8
O=[N+]([O-])c1ccc2[nH]cc(S(=O)(=O)N3CCN(c4cccc(Cl)c4)CC3)c2c1,100.0,i,21.4
COc1ccc(/C=C2\SC(=S)N(CCC(=O)N3CCCCC3)C2=O)cc1,91.0,+,3.7
Cc1cc(C)n(-c2nc(N(c3ccccc3)c3ccccc3)nc(-n3nc(C)cc3C)n2)n1,94.0,i,88.3*
Cc1ccccc1Cc1c(C)nc2nc(SCC(=O)NCc3ccco3)nn2c1C,94.0,i,2.1
N#Cc1ccc(N=c2ssnc2Cl)cc1,106.0,i,99.3*!
Cc1cc(N/N=C/c2ccccc2O)c2ccccc2n1,93.0,i,75.8*
SMILES,ABCB6 inh 2,Myeloid diff 2,Exocytosis inh
COC(=O)Nc1nc2ccc(-c3n[nH]c(=O)c4ccccc34)cc2[nH]1,104.0,+,5.0
CC1=NOC(=O)/C1=C\c1ccc(-c2ccc(Cl)c(C(=O)O)c2)o1,98.0,i,1.5
O=C(c1ccc(N2CN(C(=O)c3ccco3)c3nc4ccccc4nc32)cc1)N1CCOCC1,100.0,+,9.1
Cn1c(N)c(C(=O)COC(=O)CCc2ccccc2)c(=O)n(C)c1=O,469.0,+,-1.5
CCOC(=O)C1=C(COC(=O)c2cc(S(=O)(=O)N3CCOCC3)ccc2F)NC(=O)NC1C (centres undefined),90.0,i,-3.0
Cc1ccc(OCCOC(=O)c2c(-c3ccccc3)noc2C)cc1,95.0,i,73.1*
CCOc1ncccc1C(=O)NC(C)CCc1ccccc1 (centres undefined),118.0,+,-2.5
C=CCn1c(=O)/c(=C2/SC(C)=C(C)N2CC)s/c1=C1/C(=O)N(CC)C(=S)N1c1ccccc1,106.0,+,1.4
CCc1nc(SCC(=O)Nc2cc(C)on2)c2c(C)c(C)sc2n1,106.0,i,0.8

# From PubChem BioAssay
